Results: PubChem BioAssay
Values without a mark were called inactive. For some of these results: Results with a measured potency or affinity are listed apart. The source made the active and inactive calls. Unless noted, the rule behind the calls is not given here.

Legend:
[1] = antimalarial activity against Dd2 strain (AID 2302;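 active = growth inhibition above 50% at the single 2 µM test dose, taken to imply half-maximal potency below 2 µM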;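 note: 0% = DMSO untreated growth and 100% = chloroquine plus artemisinin killed control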); settings: P. falciparum Dd2 in RBCs, LDH growth readout, 72 h; at 2 µM; stronger effect = higher value
[2] = human hepatoma cell viability loss – ATP luminescence, cytotoxicity control for P. falciparum antimalarial project, primary screen (AID 2303;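 active = inhibition above 50%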;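 note: 0% = DMSO wells and 100% = digitonin-killed cells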); settings: HepG2 viability, 24-48 h, at 10 µM, stronger effect = higher value
[3] = target: L-lactate dehydrogenase (Plasmodium falciparum (isolate CDC / Honduras)) (UniProt Q27743); assay: PfLDH activity inhibition – cell lysate, 3D7 strain, counter-screen for P. falciparum growth inhibition project (AID 2304);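 note: 0% = vehicle and 100% = reference inhibitor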; settings: P. falciparum 3D7 crude extract, LDH APAD/NBT absorbance; at 2 µM; stronger effect = higher value
Sequence of L-lactate dehydrogenase (Plasmodium falciparum (isolate CDC / Honduras)) (Q27743 whole entry, looked up): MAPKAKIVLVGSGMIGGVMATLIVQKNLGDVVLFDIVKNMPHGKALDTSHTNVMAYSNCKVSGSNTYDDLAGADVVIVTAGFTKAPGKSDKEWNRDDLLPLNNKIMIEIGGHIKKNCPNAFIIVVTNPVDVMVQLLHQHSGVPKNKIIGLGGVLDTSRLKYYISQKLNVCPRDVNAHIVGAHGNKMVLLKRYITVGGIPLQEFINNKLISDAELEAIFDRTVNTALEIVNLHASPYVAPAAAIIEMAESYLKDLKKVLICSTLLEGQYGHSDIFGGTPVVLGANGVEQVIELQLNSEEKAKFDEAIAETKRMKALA

[4] = inhibition of 3D7 malaria parasite growth – strain 3D7 (AID 2306);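 note: 0% = DMSO wells and 100% = chloroquine plus artemisinin control wells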; settings: P. falciparum 3D7 erythrocytic growth, LDH absorbance, 72 h; at 2 µM; stronger effect = higher value
[5] = target: Calcium-dependent protein kinase 1 (Plasmodium falciparum (isolate 3D7)) (UniProt P62344); assay: PfCDPK1 kinase inhibitors, biochemical, TCAMS library (AID 1159585; cut-off not given, nearly all actives have IC50 up to about 0.98 µM;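 note: inhibitors leave more ATP so luminescence rises with inhibition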); settings: recombinant PfCDPK1, Kinase-Glo ATP depletion luminescence
Sequence of Calcium-dependent protein kinase 1 (Plasmodium falciparum (isolate 3D7)) (P62344 whole entry, looked up): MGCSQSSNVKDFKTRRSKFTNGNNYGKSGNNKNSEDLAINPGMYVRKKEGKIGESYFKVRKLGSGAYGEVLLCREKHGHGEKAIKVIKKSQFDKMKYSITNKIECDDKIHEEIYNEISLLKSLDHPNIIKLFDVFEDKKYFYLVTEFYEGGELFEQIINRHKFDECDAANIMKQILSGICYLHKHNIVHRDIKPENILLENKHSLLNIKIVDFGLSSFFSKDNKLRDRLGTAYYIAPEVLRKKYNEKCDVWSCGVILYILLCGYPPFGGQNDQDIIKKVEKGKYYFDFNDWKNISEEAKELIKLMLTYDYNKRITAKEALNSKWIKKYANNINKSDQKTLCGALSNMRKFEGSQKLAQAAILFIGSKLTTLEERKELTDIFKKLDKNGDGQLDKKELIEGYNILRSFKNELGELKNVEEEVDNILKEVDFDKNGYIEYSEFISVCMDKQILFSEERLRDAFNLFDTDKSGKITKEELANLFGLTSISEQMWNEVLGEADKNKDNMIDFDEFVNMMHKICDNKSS

[6] = target: Plasmodium falciparum protein kinase 6 (PK6, PF3D7_1337100) (UniProt Q8IDW1); assay: PfPK6 kinase inhibitors, biochemical, TCAMS library (AID 1159586); settings: recombinant PfPK6, Kinase-Glo ATP depletion luminescence
Sequence of Plasmodium falciparum protein kinase 6 (PK6, PF3D7_1337100) (Q8IDW1 1-305): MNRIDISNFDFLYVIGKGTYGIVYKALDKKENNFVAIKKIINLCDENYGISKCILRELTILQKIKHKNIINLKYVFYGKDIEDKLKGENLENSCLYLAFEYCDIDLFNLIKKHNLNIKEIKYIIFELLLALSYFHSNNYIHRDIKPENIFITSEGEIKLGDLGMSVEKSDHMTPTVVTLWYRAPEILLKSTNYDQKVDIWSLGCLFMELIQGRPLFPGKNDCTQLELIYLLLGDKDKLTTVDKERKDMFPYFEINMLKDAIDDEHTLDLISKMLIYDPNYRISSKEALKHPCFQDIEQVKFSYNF

[7] = target: Protein kinase 7 (PK7), Plasmodium falciparum 3D7 (PF3D7_0213400) (UniProt Q7YTF7); assay: inhibition of Plasmodium PK7 catalytic activity – biochemical, TCAMS antimalarial set, Kinase-Glo luminescence (AID 1159587); settings: recombinant PfPK7, Kinase-Glo ATP depletion luminescence
Sequence of Protein kinase 7 (PK7), Plasmodium falciparum 3D7 (PF3D7_0213400) (Q7YTF7 1-343): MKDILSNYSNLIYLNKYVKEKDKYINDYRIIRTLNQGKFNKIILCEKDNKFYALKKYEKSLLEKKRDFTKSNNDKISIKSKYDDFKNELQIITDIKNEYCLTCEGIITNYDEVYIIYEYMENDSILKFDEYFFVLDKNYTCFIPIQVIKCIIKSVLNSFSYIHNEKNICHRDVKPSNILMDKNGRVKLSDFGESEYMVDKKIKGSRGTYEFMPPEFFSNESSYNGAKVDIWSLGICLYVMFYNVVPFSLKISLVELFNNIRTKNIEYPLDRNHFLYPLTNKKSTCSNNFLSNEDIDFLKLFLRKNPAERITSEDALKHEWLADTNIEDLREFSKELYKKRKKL

[8] = target: Calcium-dependent protein kinase 4 (Plasmodium falciparum (isolate 3D7)) (UniProt Q8IBS5); assay: PfCDPK4 kinase inhibitors, biochemical, TCAMS library (AID 1159588; cut-off not given, nearly all actives have IC50 up to about 0.91 µM); settings: recombinant PfCDPK4, Kinase-Glo ATP depletion luminescence
Sequence of Calcium-dependent protein kinase 4 (Plasmodium falciparum (isolate 3D7)) (Q8IBS5 whole entry, looked up): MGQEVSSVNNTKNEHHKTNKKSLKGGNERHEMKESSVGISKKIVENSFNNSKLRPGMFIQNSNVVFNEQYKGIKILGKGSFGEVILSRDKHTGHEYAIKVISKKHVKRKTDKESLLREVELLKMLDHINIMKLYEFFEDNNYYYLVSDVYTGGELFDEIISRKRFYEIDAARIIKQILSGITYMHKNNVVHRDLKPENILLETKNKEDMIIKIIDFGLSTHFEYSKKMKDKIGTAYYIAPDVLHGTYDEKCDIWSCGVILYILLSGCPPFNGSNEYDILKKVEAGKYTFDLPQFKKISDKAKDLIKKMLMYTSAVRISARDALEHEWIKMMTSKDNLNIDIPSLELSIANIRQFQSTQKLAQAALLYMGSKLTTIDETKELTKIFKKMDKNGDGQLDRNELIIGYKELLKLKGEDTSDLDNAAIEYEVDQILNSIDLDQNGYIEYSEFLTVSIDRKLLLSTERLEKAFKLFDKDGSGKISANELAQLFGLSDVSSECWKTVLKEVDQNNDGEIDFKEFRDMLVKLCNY

| SMILES | growth inhibition [1] | inhibition [2] | inhibition [3] | growth inhibition [4] | outcome [5] | outcome [6] | outcome [7] | outcome [8] |
| --- | --- | --- | --- | --- | --- | --- | --- | --- |
| O=C(Nc1cccc(CN2CCCN(CCc3ccccc3)CC2)c1)c1ccc(Cl)c(Cl)c1 | 15% | 41% | -5% | 86% (active) | inactive | inactive | inactive | inactive |
| Cc1cc(F)ccc1Nc1nc(N(C)c2ccccc2)c2cccc(O)c2n1 | 81% (active) | 38% | 2% | 92% (active) | inactive | inactive | inactive | inactive |
| COc1ccc(C(=O)Nc2ccc3nc(N4CCCCC4)cc(C)c3c2)cc1OC | 7% | 15% | 3% | 92% (active) | inactive | inactive | inactive | inactive |
| NOCCCCOc1ccccc1 | 2% | 12% | -4% | 99% (active) | inactive | inactive | inactive | inactive |
| COc1cccc(CC(=O)N2CCC(n3c(C)nc4ccc(C)cc43)CC2)c1 | 99% (active) | 1% | -2% | 100% (active) | inactive | inactive | inactive | inactive |
| COc1cc(-c2nc3c4ccccc4c4ccccc4c3[nH]2)cc(OC)c1OC | 10% | 4% | 5% | 90% (active) | inactive | inactive | inactive | inactive |
| CC(=O)CC(=O)N1CCN(c2ccccc2)CC1 | -6% | 54% (active) | -1% | 85% (active) | inactive | inactive | inactive | inactive |
| CCN(CC)CCN(Cc1ccc(-c2ccc(C(F)(F)F)cc2)cc1)C(=O)Cn1c(CCc2cccc(C#N)c2)nc(=O)c2ccccc21 | 47% | 36% | -1% | 101% (active) | inactive | inactive | inactive | inactive |
| COc1nc2c(CCN3CCC(NCc4ccc5c(n4)NC(=O)CO5)CC3)c(Cl)cnc2cc1F | 40% | 17% | -9% | 99% (active) | inactive | inactive | inactive | inactive |
| COc1ccc2nccc([C@@H](O)CN3CCC(CO)(NCc4cc5ccccc5o4)CC3)c2c1 | 7% | 12% | -1% | 85% (active) | inactive | inactive | inactive | inactive |
| Cc1cc(N)nc2ccc(-c3ccc(CN)cc3)cc12 | 93% (active) | 4% | -3% | 100% (active) | inactive | inactive | inactive | inactive |
| Cc1ccc(CNC(=O)c2cc3c(=O)n4cccc(C)c4nc3n(CCN3CCOCC3)c2=N)cc1 | 21% | 31% | -6% | 97% (active) | inactive | inactive | inactive | inactive |
| COc1ccc(CCNCC(O)COc2nccc3c(S(=O)(=O)N4CCCNCC4)cccc23)cc1OC (stereo not given) | -5% | 59% (active) | -6% | 96% (active) | inactive | inactive | inactive | inactive |
| CCOC(=O)c1cn(CC)c2cc(N(C)CCc3ccc(OC)c(OC)c3)c(F)cc2c1=O | 96% (active) | 9% | 4% | 92% (active) | inactive | inactive | inactive | inactive |
| CN1CCC(Oc2cc(NC(=O)Nc3ccc(-c4ccncc4)c(C(F)(F)F)c3)ccc2Cl)CC1 | 92% (active) | 30% | -1% | 100% (active) | inactive | inactive | inactive | inactive |
| Cc1cccc(-c2nn(-c3ccccc3)cc2C(=O)Nc2nnc(C)o2)c1 | 63% (active) | 38% | 4% | 84% (active) | inactive | inactive | inactive | inactive |
| Cc1ccccc1CNc1ccc2nc(N)nc(N)c2c1 | 90% (active) | 59% (active) | -3% | 101% (active) | inactive | inactive | inactive | inactive |
| Cc1cccc2[nH]c(-c3ccc(-c4cccc(NC(=O)C(C)CN5CCN(C)CC5)c4)s3)nc12 (stereo not given) | 75% (active) | 11% | -6% | 97% (active) | inactive | inactive | inactive | inactive |
| CN(C)CCNCc1nc(-c2ccc3c(Nc4ccc(Cl)cc4F)ccnc3c2)cs1 | 100% (active) | -2% | -9% | 101% (active) | inactive | inactive | inactive | inactive |
| O=C(NCc1ccc(F)cc1)Nc1cccc(-c2ccc(-c3nc4ccccc4[nH]3)cc2)c1 | 49% | 45% | 2% | 101% (active) | inactive | inactive | inactive | inactive |
